Reference: ChEMBL document CHEMBL4808148, “HDAC6 screening dataset using tau-based substrate in an enzymatic assay yields selective inhibitors and activators” (2021)
The campaign covered roughly 5,600 compounds. About 390 (7%) showed an effect of 50% or more. For the sample, strong results were picked, then their nearest neighbours and some compounds at random. Non-standard residues stand in square brackets, D forms with d. Residues, ends and D or L forms follow the SMILES beside them. dPhe(4-Cl) = N[C@H](Cc1ccc(Cl)cc1)C(=O)O; d2Nal = N[C@H](Cc1ccc2ccccc2c1)C(=O)O; dCit = NC(=O)NCCC[C@@H](N)C(=O)O; d3Pal = N[C@H](Cc1cccnc1)C(=O)O

Experiments:
[1] = target: T1, Protein deacetylase HDAC6 (Homo sapiens) (UniProt Q9UBN7); conditions: at 10 µM
T1 sequence (whole entry): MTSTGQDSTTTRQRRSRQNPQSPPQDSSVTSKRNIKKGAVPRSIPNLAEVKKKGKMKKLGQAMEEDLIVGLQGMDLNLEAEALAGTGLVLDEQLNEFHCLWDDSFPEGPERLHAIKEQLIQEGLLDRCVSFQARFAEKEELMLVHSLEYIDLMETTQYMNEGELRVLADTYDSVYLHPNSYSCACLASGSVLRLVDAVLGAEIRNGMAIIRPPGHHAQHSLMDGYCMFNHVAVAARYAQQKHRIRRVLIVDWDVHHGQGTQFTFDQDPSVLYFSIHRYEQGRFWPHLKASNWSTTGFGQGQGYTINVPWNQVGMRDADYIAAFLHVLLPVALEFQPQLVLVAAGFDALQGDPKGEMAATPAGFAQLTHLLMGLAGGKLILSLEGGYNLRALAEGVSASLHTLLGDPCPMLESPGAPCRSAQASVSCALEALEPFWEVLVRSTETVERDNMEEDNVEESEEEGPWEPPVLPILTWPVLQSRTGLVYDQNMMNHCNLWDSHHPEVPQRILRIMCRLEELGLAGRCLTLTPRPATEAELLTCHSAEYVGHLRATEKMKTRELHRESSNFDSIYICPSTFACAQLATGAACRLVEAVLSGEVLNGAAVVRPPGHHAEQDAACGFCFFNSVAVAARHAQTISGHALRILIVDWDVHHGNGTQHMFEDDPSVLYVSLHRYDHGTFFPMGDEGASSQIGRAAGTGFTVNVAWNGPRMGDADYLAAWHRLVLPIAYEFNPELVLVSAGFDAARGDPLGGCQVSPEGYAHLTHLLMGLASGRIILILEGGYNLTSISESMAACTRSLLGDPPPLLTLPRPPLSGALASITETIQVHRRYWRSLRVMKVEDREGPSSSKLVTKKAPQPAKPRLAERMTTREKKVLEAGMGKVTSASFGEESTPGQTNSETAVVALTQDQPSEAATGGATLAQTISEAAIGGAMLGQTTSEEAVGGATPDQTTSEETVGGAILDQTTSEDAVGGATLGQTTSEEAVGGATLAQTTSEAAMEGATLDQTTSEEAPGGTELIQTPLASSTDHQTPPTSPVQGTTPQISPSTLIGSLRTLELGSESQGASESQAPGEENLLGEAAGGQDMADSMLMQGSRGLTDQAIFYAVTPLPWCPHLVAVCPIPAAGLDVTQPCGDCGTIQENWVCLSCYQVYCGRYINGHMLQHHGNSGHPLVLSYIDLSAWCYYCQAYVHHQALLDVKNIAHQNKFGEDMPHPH

[2] = target: Protein deacetylase HDAC6 (Homo sapiens) (UniProt Q9UBN7); conditions: at 10 µM; remark: listed apart in the source

Compound | inhibition [1] [%] | inhibition [2] [%]
C/C(=C\CNc1ncnc2[nH]cnc12)CO | 5.74 | –
O=c1ccc2cc3ccoc3cc2o1 | 17.5 | –
CCS(=O)(=O)c1cccc(-c2cc(C(=O)NC3CCN(C)CC3)c(C)c3[nH]c4ncc(C)cc4c23)c1 | 12.4 | –
N/C(=N\C(=O)c1nc(Cl)c(N)nc1N)NCc1ccccc1 | 25.2 | –
O=C(O)c1ccc(NC(=O)[C@H](Cc2ccc(O)cc2)NC(=O)c2ccccc2)cc1 | 10.6 | –
FC(F)(F)c1cccc(-c2noc(-c3cc(-c4ccccc4)c(C(F)(F)F)s3)n2)c1 | 18.5 | –
O=C1Nc2ccccc2/C1=C1/Nc2ccccc2/C1=N\O | 100 | –
Nc1cc(F)ccc1NC(=O)/C=C/c1cnn(C/C=C/c2ccccc2)c1 | 12.4 | –
O=C1Cc2cc(CCN3CCN(c4nsc5ccccc45)CC3)c(Cl)cc2N1 | 11.8 | –
NC(=O)c1ccc([N+](=O)[O-])cc1Cl | 8.11 | –
CC(C)CN(C[C@@H](O)[C@H](Cc1ccccc1)NC(=O)O[C@H]1CCOC1)S(=O)(=O)c1ccc(N)cc1 | 1.38 | –
CCC(CC)(CC(=O)Nc1cccc(/C=C/c2nc(C3CCC3)cs2)c1)C(=O)O | 87.3 | –
N[C@@H](Cc1cc(-c2ccc(Cl)cc2Cl)cc(CP(=O)(O)O)c1O)C(=O)O | 4.67 | –
CCN(CC)c1ccc(/C=N/NC(=O)c2ccc(O)cc2)cc1 | 80 | –
COc1ccc2[nH]c(SCc3ncc(C)c(OC)c3C)nc2c1 | 62.8 | –
Oc1ccc2ccccc2c1SSc1c(O)ccc2ccccc12 | 0.31 | –
CHLOROPHYLLIDECOPPER COMPLEX SODIUM SALT, CHEMBL5308389 | – | 8.12
CC[C@@H]1C[C@H](N(Cc2cc(C(F)(F)F)cc(C(F)(F)F)c2)C(C)=O)c2cc(C(F)(F)F)ccc2N1C(=O)OC(C)C | 3.27 | –
CYANOCOBALAMIN, CHEMBL2110563 | – | -2.71
CCCOc1ccc(Br)cc1-c1cc(-c2ccc(Cl)cc2)[nH]c1-c1ccncc1 | 4.47 | –
Clc1ccccc1CNC[C@H]1CC[C@H](CNCc2ccccc2Cl)CC1 | 9.4 | –
Oc1ccnc2cc(Cl)ccc12 | 28.9 | –

Compound | inhibition [1] [%] | inhibition [2] [%]
FLUPENTIXOL, CHEMBL6066864 | – | 88.9
Cc1ncc(-c2csc(N=C(N)N)n2)[nH]1 | 3.96 | –
CC(N)CCCC(C)(C)O (stereo not given) | 6.48 | –
CCSc1ccc2c(c1)N(CCCN1CCN(C)CC1)c1ccccc1S2 | 70.4 | –
Nc1ccc(O)c(C(=O)O)c1 | 0.62 | –
Cc1cc(OCCN2CCOCC2)nn1-c1ccc2ccccc2c1 | 10.2 | –
COc1ccc([C@@H]2CC(=O)c3c(O)cc(O)cc3O2)cc1O | 94.9 | –
COc1ccc(-c2cc(=O)c3c(OC)c(OC)c(OC)c(OC)c3o2)cc1OC | -2.26 | –
COc1ccccc1OC(=O)C(C)c1ccc(CC(C)C)cc1 (stereo not given) | 10.7 | –
Cc1cccc(C)c1NC(=O)c1ccccc1C(=O)O | 2.75 | –
C[C@@H](O)[C@H]1C(=O)N2C(C(=O)O)=C(S[C@@H]3CN[C@H](C(=O)Nc4cccc(C(=O)O)c4)C3)[C@H](C)[C@H]12 | 29.2 | –
Cc1cc(O)c2c(=O)c3c(O)cc(O)c4c5c(O)cc(O)c6c(=O)c7c(O)cc(C)c8c1c2c(c34)c(c78)c65 | 85 | –
CC1CCN(C(c2ccc(F)cc2)c2ccc(C(C)C(=O)O)cc2-c2ccc(C(F)(F)F)cc2)CC1 (stereo not given) | 27.9 | –
COc1ccc2cc([C@H](C)C(=O)O)ccc2c1 | -2.33 | –
Cc1ccc(-c2ncc[nH]2)cc1NC(=O)c1ccc(OCc2ccccn2)cc1 | 21.3 | –
Cc1ccc(NC(=O)c2ccc(CN3CCN(C)CC3)cc2)cc1Nc1nccc(-c2cccnc2)n1 | 36.3 | –
Cc1cc(-c2nncc3c(C(C)(C)C)c(OCc4ncnn4C)nn23)no1 | -0.39 | –
CC#CCOC(=O)c1c(C)nc2sc3c(c2c1N)CCC(O)C3 (stereo not given) | 72.4 | –
BISMUTH SUBSALICYLATE, CHEMBL1120 | – | 12.2
C/C(O)=C(\C#N)C(=O)Nc1ccc(C(F)(F)F)cc1 | 58 | –
O=C1CC2(CCCC2)CC(=O)N1CCNCC1COc2ccccc2O1 (stereo not given) | 5.51 | –
CCCCCCCCCCCCCC[C@@H](O)[C@@H](O)[C@@H](N)CO | 0.56 | –

Compound | inhibition [1] [%] | inhibition [2] [%]
CN1CCCC(CN2c3ccccc3Sc3ccccc32)C1 (stereo not given) | 48.4 | –
CC(C)N1CCN(c2ccc(C(=O)c3c(-c4ccc(O)cc4)sc4cc(O)ccc34)cc2)CC1 | 15 | –
COc1ccc(CC2NCCc3c2[nH]c2ccc(C)cc32)c(Cl)c1OC (stereo not given) | -1.23 | –
BLEOMYCIN SULFATE, CHEMBL6067493 | – | 23.1
CC(=O)N[C@H](Cc1ccc2ccccc2c1)C(=O)N[C@H](Cc1ccc(Cl)cc1)C(=O)N[C@H](Cc1cccnc1)C(=O)N[C@@H](CO)C(=O)N[C@@H](Cc1ccc(O)cc1)C(=O)N[C@H](CCCNC(N)=O)C(=O)N[C@@H](CC(C)C)C(=O)N[C@@H](CCCNC(=N)N)C(=O)N1CCC[C@H]1C(=O)N[C@H](C)C(N)=O (Ac-[d2Nal][dPhe(4-Cl)][d3Pal]SY[dCit]LRP[dA]-NH2) | 30.9 | –
CCC(C)(C)C(=O)C(=O)N1CCC[C@H]1C(=O)OCCCc1cccnc1 | -5.62 | –
Chlorophyllin (sodium copper salt), CHEMBL5308389 | – | 19.3
CC[C@@]1(O)C(=O)OCc2c1cc1n(c2=O)Cc2c-1nc1cc(F)c(C)c3c1c2[C@@H](N)CC3 | 45.5 | –
COc1ccc(-c2cc(=O)c3c(O)c(OC)c(O)cc3o2)cc1OC | 85.7 | –
COc1ccc2[nH]c3c(-c4cccc5ccccc45)nccc3c2c1 | 9.67 | –
Cn1cnc(-c2cc3nccc(Oc4ccc(NC(=S)NC(=O)Cc5ccccc5)cc4F)c3s2)c1 | 28 | –
O=C(Nc1ccncc1)c1cc([N+](=O)[O-])ccc1Cl | 8.83 | –
CCC(C)(CN(C)C)OC(=O)c1ccccc1 (stereo not given) | 12.2 | –
O=c1c(-c2ccc(O)cc2)coc2cc(O)ccc12 | 101 | –
O=C1Cc2c([nH]c3ccc(Br)cc23)-c2ccccc2N1 | 89.3 | –
Cc1cc(C)cc(NC(=O)Nc2ccc(OS(N)(=O)=O)cc2)c1 | 44.5 | –
CN1C(=O)/C(=C2/C(=O)Nc3ccccc32)c2ccccc21 | 32.9 | –
CC(=O)O[C@]1(C(C)=O)CC[C@H]2[C@@H]3CCC4=CC(=O)CCC4=C3[C@@H](c3ccc(N(C)C)cc3)C[C@@]21C | 7.8 | –
NC(=O)[C@H]1CCS[C@@H]2C[C@]3(CCCN3C(=O)Cc3ccc(NC(=O)COc4ccc(Cl)cc4Cl)cc3)C(=O)N12 | 3.16 | –
COc1cc(C[C@H](C)[C@H](C)Cc2ccc3c(c2)OCO3)ccc1O | 0.28 | –
Nc1[nH]cnc2ncnc1-2 | -1.89 | –
